# This is a sample that favours compounds with a hit; in the whole collection about 3.1% have one here.
# VDR inh: inhibitors of human vitamin D receptor; P11473; VDR-SRC2-3 peptide fluorescence polarization, 2 h; Potency, µM, most hits filed as inhibitors; actives 0.93% (n = 400,000); AID 504847
#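 FP read-out; VDR + SRC2-3 coactivator peptide; 23 nl compound by pintool; 2 h RT incubation; reagents held at 4 deg C, protected from light.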
# TSHR antagonist: human thyrotropin receptor antagonism | P16473 | TSHR-expressing cells, TSH-stimulated cAMP HTRF, 2 h; active compounds read low | activity change, negative = inhibition, % at 11.5 µM | actives 0.2% (n = 330,000);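 active = activity change below a set negative limit, meaning inhibition stronger than a set level, cut at about -70% in these data; inconclusive = activity change between two set negative limits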
#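 TSHR-expressing cells, 200/well, pre-treated with compound, then stimulated with EC80 TSH (4nM final) for 2 hours at 37 deg C. cAMP measured by competitive HTRF: anti-cAMP cryptate antibody in lysis buffer plus cAMP-d2, read after 30 minutes at room temperature.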
# PTAP TSG101 blk: blocks PTAP/TSG101 interaction to inhibit HIV-1 budding; AID 493005; Potency, µM (doses to about 115 µM), usual class: inhibitors; 340,000 tested, under 10 active; Fluorescence polarization, FITC-PTAP peptide / Tsg101 binding; active = well fitted inhibition curve with a large enough effect in the main read-out, with a control signal flat, not every such curve was filed as active; inconclusive = small, poorly fitted or top-dose-only effect, or effect the other way, or a change in a side signal; inactive = no such curve, though single readings can be large or run the other way
# Target sequence (Q99816 whole entry, looked up): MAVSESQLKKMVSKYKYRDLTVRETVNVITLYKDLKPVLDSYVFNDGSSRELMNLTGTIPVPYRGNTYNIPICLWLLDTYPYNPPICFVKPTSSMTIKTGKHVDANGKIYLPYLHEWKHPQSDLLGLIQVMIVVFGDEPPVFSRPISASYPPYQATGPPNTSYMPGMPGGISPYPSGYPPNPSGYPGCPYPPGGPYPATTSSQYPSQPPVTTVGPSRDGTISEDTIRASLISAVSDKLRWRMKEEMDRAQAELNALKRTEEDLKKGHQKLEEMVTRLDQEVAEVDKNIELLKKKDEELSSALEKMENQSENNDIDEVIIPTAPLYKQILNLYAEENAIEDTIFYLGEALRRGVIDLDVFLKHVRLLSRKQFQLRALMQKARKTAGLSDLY
#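 Fluorescence polarization binding of Tsg101 binding domain (10 uM final) to FITC-labeled PTAP peptide (50 nM final) in HEPES pH 7.5 buffer with NaCl, Tween 20, EDTA, TCEP. Compounds added before peptide; binding 20 min at RT.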
# PLK1 PBD inh: PLK1 (human) polo-box domain binding inhibition; P53350; Plk1 PBD binding of FITC phosphopeptide, fluorescence polarization; Potency, µM, most hits filed as inhibitors; actives 2.8% (n = 360,000); AID 720504; note: series mostly up to about 57 µM; nearly all actives have a fitted effect of over 65% in size
# uPA generation: inhibitors of cell surface uPA generation | actives 0.31% (n = 330,000) | Potency, µM (titrated, usually from 38.3 µM), usual class: inhibitors | AID 540303 | cell surface uPA generation assay, qHTS; active = well fitted inhibition curve with a large enough effect; inconclusive = small, poorly fitted or top-dose-only effect; inactive = no such curve, though single readings can be large or run the other way; tested in mouse RAW 264.7 cells; note: nearly all actives have a fitted effect of over 55% in size
# Hits are given with their value; i = inactive; ? = inconclusive; nt = not tested or not shown; ! = not confirmed by another sample. Unless noted, calls come from the whole dose curve; as a rule, active = well fitted curve in the direction sought with a large enough effect; inconclusive = small, poorly fitted or top-dose-only effect, or another doubt; inactive = no such curve, though single readings can be large; an effect the other way counts as inactive or inconclusive.
SMILES,VDR inh,TSHR antagonist,PTAP TSG101 blk,PLK1 PBD inh,uPA generation
CC(=O)N(Cc1cccnc1)c1nc2c(C)cccc2s1,i,nt,nt,nt,nt
CC(=O)N1CCN(c2ccc(NC(=O)c3ccc(OCc4ccccc4)cc3)cc2)CC1,28µM,i,i,15µM,i
S=C(NCCCc1cnc[nH]1)NCCCN(Cc1ccc(Cl)cc1)c1ccc(Br)cc1,i,nt,nt,nt,nt
Cc1ccc(C(=O)CSc2ncn[nH]2)cc1,?,i,i,27µM,i
Cc1ccc(CN2CCC(CNC(=O)Nc3cccc(C)c3C)C2)cc1 (centres undefined),i,nt,nt,nt,nt
N#CC(C#N)=C(N)/C(C#N)=C/c1cc(O)c(O)c(O)c1,39.8µM!,i,i,i,?
CCCCOC(=O)C(C)Sc1n[nH]c(=O)[nH]c1=O (centres undefined),i,i,i,26.7µM,i
CCc1nn(CC(=O)NCCCOC)c(=O)c2cc3ccccc3n12,i,nt,nt,nt,nt
COc1cccc(CNC(=O)[C@@H]2CCCN2C(=O)[C@H]2CCCCN2C(=O)c2cccc3ccccc23)c1,nt,nt,nt,i,nt
O=[N+]([O-])c1cccc(-c2nc3ccc([N+](=O)[O-])cc3[nH]2)c1,31.6µM,i,i,9.47µM,i
COC(=O)[C@H](NC(=O)c1cc([C@@H](NC(=O)OC(C)(C)C)C(C)C)sc1N)C(C)C,nt,nt,nt,i,nt
NC(=O)C1CCN(c2nc(-c3ccc4c(c3)OCO4)cs2)CC1,nt,i,nt,nt,nt
Cc1ccc2nc(NC(=O)c3cc(=O)c4cc(Cl)ccc4o3)sc2c1,i,nt,nt,nt,nt
COc1ccccc1-c1noc(-c2ccc(N3CCC(C)CC3)c([N+](=O)[O-])c2)n1,i,nt,nt,nt,nt
CCCCn1nc(-c2ccccc2)c2nc3ccccc3nc21,nt,i,nt,nt,nt
NS(=O)(=O)c1ccc(CNC(=O)/C=C/c2ccccc2)cc1,i,i,i,27µM,i
O=C(NC(NC(=S)Nc1ccccc1C(=O)O)C(Cl)(Cl)Cl)c1ccco1 (centres undefined),?,i,i,21µM,i
Cc1ccc(NC(=S)N2CCN(C(=O)c3ccccc3)CC2)c(C)c1,i,i,i,27µM,i
CC(=O)c1cccc(OCC(O)CNCCc2ccc(Cl)cc2)c1 (centres undefined),i,i,i,i,i
O=C(NCCC1=CCCCC1)c1ccc2c(c1)N(Cc1ccc(Cl)cc1)C(=O)c1ccccc1S2(=O)=O,i,nt,nt,nt,nt
Cc1ccc(C)c(N2CCN(c3ncnc4c3cnn4-c3ccccc3)CC2)c1,?,i,i,26.7µM,i
Cc1ccc2c(=O)cc(C(=O)Nc3c(C)cccc3C)oc2c1,i,nt,nt,nt,nt
CN(C)C(CNS(=O)(=O)c1cc([N+](=O)[O-])ccc1Cl)c1ccco1 (centres undefined),i,i,i,26.7µM,i
CNC(=S)Nc1ccc(OC)c(OC)c1,i,i,i,i,i
CCc1nn(CCCC(=O)NCc2ccccc2C)c(=O)c2cc3occc3n12,i,i,i,?,i
SMILES,VDR inh,TSHR antagonist,PTAP TSG101 blk,PLK1 PBD inh,uPA generation
Cc1cccc(NC(=S)Nn2cnnc2)c1C,?,i,i,?,i
CCOC(=O)c1cccc(NC(=O)CC2C(=O)N(c3ccc(Cl)cc3)C(=O)N2C2CCCC2)c1 (centres undefined),i,nt,nt,nt,nt
COc1cccc(NC(=O)CSc2nc3ccccc3n2C)c1,i,i,i,17µM,i
O=C1C(=O)c2ccccc2C(O)=C1CCCCl,i,i,i,i,11µM
CC(=O)NCC(=O)N[C@H](CCC(=O)O)C(=O)O,i,nt,nt,nt,nt
COc1ccc2c(c1)c(C(=O)CN1CCc3ccccc3C1)c(C)n2C,?,i,i,i,i
Cn1cccc1Cc1nnc(SCC(=O)NCC2CCCO2)n1C (centres undefined),i,i,i,23.8µM,i
COC(=O)c1c(NC(=O)Cc2cccs2)sc2c1CCC(C)C2 (centres undefined),i,i,i,21.2µM,i
Cc1ccc2c(CN(C)Cc3ccc(OC(F)F)cc3)cc(=O)oc2c1C,i,i,i,i,i
CCOc1cccc(C(c2c(C)n(C)n(-c3ccccc3)c2=O)c2c(C)n(C)n(-c3ccccc3)c2=O)c1OC,i,i,i,i,i
O=C1Nc2ccccc2/C1=C/c1cccnc1,?,i,i,26.7µM,i
Cc1c(N(C)S(=O)(=O)c2cccc(C(=O)NC(C)C)c2)c(=O)n(-c2ccccc2)n1C,79µM,i,i,30µM,i
Cc1cc2c(=O)n(C)c(SCC(=O)Nc3cccc(O)c3)nc2s1,i,i,i,?,i
COC(=O)C1=C(C)N(Cc2ccc(C)cc2)C(=O)/C1=C\c1cc(OC)c(OC)c(OC)c1,50µM,i,i,i,i
